Compounds with a hit are over-represented: about 3.4% of the library has one in this group of screens.
hgDAF12 agonist – activates the H. glycines DAF-12 receptor ligand-binding domain; HEK293 GAL4-hgDAF12 UAS-luciferase reporter, agonist luminescence; normalized to butyrate control; activation, % at 6.8 µM; hit rate 1.8% among 370,000; AID 687014;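 active = activation above a cutoff set at the mean of all screened compounds plus 3 SD, cut at about 10% in these data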;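 note: 0% = DMSO wells and 100% = sodium butyrate wells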
APP 5'UTR act – APP 5'UTR luciferase reporter activation; SH-SY5Y APP 5'UTR luciferase reporter, luminescence; zero percent = DMSO vehicle wells; activation, % at 2 µM; hit rate 1% among 190,000;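 active = activation above a set limit, based on mean plus 3 SD of controls, cut at about 140% in these data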
ssDAF12 agonist – activates DAF-12 receptor from parasite S. stercoralis. HEK293 ssDAF-12/GRIP1 lit1-tk-luc reporter, luminescence; % of 3 µM dafachronic acid response. activation, % at 6.8 µM. hit rate 1% among 370,000. AID 652126;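 active = activation above the mean over all tested compounds plus 3 SD, cut at about 0.9% in these data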;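 note: 0% = DMSO-only wells and 100% = 3 µM delta7-dafachronic acid wells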
NF-kB neuron act – NF-kB expression increase, human neuronal cells. fold change at 12.5 µM. hit rate 1.6% among 190,000. NF-kB reporter expression; stronger effect = higher value; in the data active = fold change above about 3.3
hcDAF-12 act – activators of H. contortus DAF-12 nuclear receptor; HEK293 hcDAF-12 lit1-tk-luc reporter, luminescence; 0% DMSO, 100% Δ7-dafachronic acid; activation, % at 6.8 µM; hit rate 1.4% among 370,000;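 active = activation above the mean of all tested compounds plus 3 SD, cut at about 5.5% in these data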;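 note: 100% = response to 3 µM Δ7-dafachronic acid high control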
hgDAF12 ag – hgDAF-12 agonism, confirmation assay; shares compounds with hgDAF12 agonist; HEK293 GAL4-hgDAF12 luciferase reporter, agonist mode; percent of butyrate response; activation, % at 6.8 µM; hit rate 80% among 3,300; AID 743050;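 active = mean activation over triplicate wells above the hit cutoff derived from the earlier primary screen, cut at about 11% in these data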;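 note: 0% = DMSO low control and 100% = 2 mM sodium butyrate high control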
LXRb DAF12 ctr – counter-screen for DAF-12 agonists: agonists of human LXR-beta; AID 743051; 3,300 tested, under 10 active; HEK293 Gal4-LXR luciferase reporter, 24 h; shares compounds with hgDAF12 agonist; activation, % at 6.8 µM;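 active = mean activation of the triplicate above a set limit carried over from the primary screen, none filed active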
Target sequence (P55055 whole entry, looked up, the tested form may be a part): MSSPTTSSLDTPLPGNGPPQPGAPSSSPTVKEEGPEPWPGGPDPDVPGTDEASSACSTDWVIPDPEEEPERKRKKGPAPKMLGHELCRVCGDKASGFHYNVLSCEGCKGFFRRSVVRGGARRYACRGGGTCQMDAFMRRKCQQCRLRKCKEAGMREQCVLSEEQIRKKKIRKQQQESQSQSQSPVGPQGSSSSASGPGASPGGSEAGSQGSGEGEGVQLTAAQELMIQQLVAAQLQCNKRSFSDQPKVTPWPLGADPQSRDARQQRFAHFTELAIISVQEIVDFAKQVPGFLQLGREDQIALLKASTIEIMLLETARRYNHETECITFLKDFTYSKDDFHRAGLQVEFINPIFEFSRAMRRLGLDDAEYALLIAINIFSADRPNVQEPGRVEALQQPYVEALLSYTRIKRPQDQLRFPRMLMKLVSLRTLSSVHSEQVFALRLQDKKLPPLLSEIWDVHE
* hit, by the source's call; . = not tested or not shown.

SMILES	hgDAF12 agonist	APP 5'UTR act	ssDAF12 agonist	NF-kB neuron act	hcDAF-12 act	hgDAF12 ag	LXRb DAF12 ctr
O=C(NC1CCCCN(Cc2cccc(Cl)c2)C1=O)c1ccc(F)cc1 (configuration not stated)	-2	.	-2	.	1	.	.
O=C(/C=C/c1ccc(O)c(O)c1)NC(=O)c1ccccc1O	15*	.	0	.	6.5*	13*	0
CNc1nc(-c2ccc3c(c2)CCN3C(=O)c2ccccc2C)cs1	21*	193*	0	3.8*	1	15*	0
Cc1cc(C)c(C(=O)Cn2nc(C(=O)O)c3ccccc3c2=O)cc1C	1	.	0	.	-1	.	.
N/C(=N\OC(=O)c1cccs1)c1ccc(Cl)cc1	8	.	0	.	2	.	.
CC(C)N1CCCCC(NC(=O)Cc2ccccc2)C1=O (configuration not stated)	-2	.	-2	.	-1	.	.
Cc1cc(C(=O)COC(=O)c2cc(Cl)ccc2N)c(C)n1Cc1ccco1	14*	171*	0	2	4	13*	1
COC(=O)[C@]12C[C@H](CC(=O)N3CCC(c4ccccc4)CC3)C(=O)N(Cc3ccc(Cl)cc3Cl)C1=C[C@H](C(C)C)O[C@@H]2C1CC1	0	.	-1	.	2	.	.
Cc1ccc(CN2CCN(CC(C)C)C(CCO)C2)s1 (configuration not stated)	15*	76	0	2.6	4	10	0
CCCC1CCC2(CC1)CCC2OC(=O)Nc1cccc(Cl)c1 (configuration not stated)	4	.	-1	.	-2	.	.
Cc1cccc(NC(=O)c2ccc(Cl)nc2)n1	2	.	-1	.	-1	.	.
Cc1ccc(NC(=O)c2cc3cccc([N+](=O)[O-])c3[nH]2)cc1	13*	.	1.3*	.	4	19*	1
Cc1ccc(NC(=S)N2CCC(c3ccccc3)C2)c(Cl)c1 (configuration not stated)	19*	190*	1.1*	6.5*	5	13*	1
CC(C)COc1ccc(-c2nnc(-c3ccncc3)o2)cc1	5	34	-1	2.8	3	.	.
CC1CCc2sc(C(=O)NCC3CCCO3)cc2C1 (configuration not stated)	15*	.	0	.	3	13*	1
COc1cccc(-c2nnc(SCc3cc(C)ccc3C)n2Cc2ccco2)c1	-1	.	-2	.	-3	.	.
CCCc1cn(-c2ccc3c(c2)[C@]2(CC(=O)N(C)C2c2ccccc2)C(=O)N3CC(C)C)nn1 (some centres not stated)	3	.	0	.	0	.	.
Cc1ccsc1/C=C1\Oc2cc(O)ccc2C1=O	24*	.	0	.	3	6	0
COc1ccc(-n2c(SCC(=O)Nc3cc(C)c(NC(=O)c4ccccc4)cc3OC)nnc2-c2ccco2)cc1	-3	.	0	.	2	.	.
COc1ccccc1/C=N\NC(=O)c1cccc(S(=O)(=O)N(C)C)c1	0	.	-2	.	-1	.	.
COc1ccc2nc(SCC(=O)Nc3ccc4c(c3)OCCO4)[nH]c2c1	-8	30	-3	0.54	-5	.	.
COc1ccc(/C=C/C(=O)c2ccccc2)c(OC)c1	14*	236*	1	7.7*	5	14*	1
O=C(NC1CCCCN(Cc2ccc(Cl)cc2)C1=O)c1ccc(COc2ccccc2)cc1 (configuration not stated)	-1	.	-2	.	-5	.	.
C=CCOc1cccc(/C=C/c2nc3ccccc3c(=O)[nH]2)c1	15*	.	1.3*	.	4	16*	1
COc1ccc(C2CC(c3ccc4ccccc4c3)=NN2C(=O)CN2CCC(C(N)=O)CC2)cc1 (configuration not stated)	13*	41	-1	1	3	5	0
CCCCOCCCNC(=O)C[C@H]1C[C@@]2(C(=O)OC)C(=C[C@H](COCc3ccccc3)O[C@@H]2C)N(Cc2ccc(Cl)cc2Cl)C1=O	7	.	-1	.	-2	.	.
O=C(NCc1cccs1)C1CCN(S(=O)(=O)c2cccc3ccccc23)CC1	-2	.	-1	.	0	.	.
O=C(NCc1ccco1)C1CCCN(S(=O)(=O)c2ccccc2F)C1 (configuration not stated)	-1	.	-1	.	-3	.	.
O=C(Nc1ccc2[nH]c(=S)sc2c1)c1ccccc1	14*	66	-1	1.6	1	12*	1

High-throughput results: PubChem, several laboratories
